Screens: PubChem, National Center for Advancing Translational Sciences (NCATS)
Rows were chosen to be rich in hits. Some 6.9% of all compounds tested hit in one or more screens of this group.
SW480 rereplic = A quantitative high throughput screen for small molecules that induce DNA re-replication in SW480 colon adenocarcinoma cells; SW480 DNA re-replication, Hoechst DNA content imaging, 48 h; Potency, µM (highest dose often 46.1 µM), for the others: at the highest dose re-replication activation, usual class: activators; 340,000 tested, 1.8% active; further: potency means the concentration at half of the fitted maximal effect; % of control where 0% means no effect; nearly all actives have a fitted effect of over 55% in size
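Compounds, transferred as 23 nL by pin tool, were incubated with cells for 48 hr; DNA content per nucleus was then quantified by Hoechst staining and fluorescence plate imaging.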
S-ASM inh = Inhibitors of Secretory Acid Sphingomyelinase (S-ASM): qHTS. Potency, µM (highest dose often 57.5 µM), for inactives: at the highest dose activity change, negative = inhibition, hits mostly inhibitors. 340,000 tested, 0.006% active. Sphingomyelin phosphodiesterase (Homo sapiens), P17405. placental ASM, HMU-PC fluorogenic substrate, 60 min; further: potency means the concentration at half of the fitted maximal effect
Target sequence (P17405 47-631 limits assumed): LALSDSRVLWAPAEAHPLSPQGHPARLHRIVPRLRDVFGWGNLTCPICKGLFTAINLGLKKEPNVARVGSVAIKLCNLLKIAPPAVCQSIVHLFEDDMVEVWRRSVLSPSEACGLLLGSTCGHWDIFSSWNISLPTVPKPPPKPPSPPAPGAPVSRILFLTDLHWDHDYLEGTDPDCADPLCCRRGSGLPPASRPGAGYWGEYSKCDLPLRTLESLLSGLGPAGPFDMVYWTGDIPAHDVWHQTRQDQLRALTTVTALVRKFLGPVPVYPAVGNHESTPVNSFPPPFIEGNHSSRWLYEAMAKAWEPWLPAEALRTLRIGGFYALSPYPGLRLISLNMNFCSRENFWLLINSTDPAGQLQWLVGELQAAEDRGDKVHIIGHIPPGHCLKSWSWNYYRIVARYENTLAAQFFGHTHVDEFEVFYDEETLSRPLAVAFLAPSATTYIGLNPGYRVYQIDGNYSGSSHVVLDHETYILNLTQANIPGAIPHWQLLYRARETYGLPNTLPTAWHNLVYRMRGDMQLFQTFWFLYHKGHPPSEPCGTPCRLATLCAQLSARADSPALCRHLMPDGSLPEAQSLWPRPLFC
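Human placenta-derived ASM preincubated with compound 10 min at room temperature, then reacted with 9 uM (final) fluorogenic HMU-PC substrate for 60 min at 37 C. Stop solution raises pH to 10; fluorescence read at Ex 386/Em 447 nm.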
KB-3-1 cytotox = qHTS assay for MDR1-selective chemotherapeutics: Primary screen using the parental adenocarcinoma cell KB-3-1 | KB-3-1 viability, CellTiter-Glo ATP luminescence, 72 h | Potency, µM (series often up to 46.1 µM), usual class: cytotoxic | 400,000 tested, 1.4% active; further: potency means the concentration at half of the fitted maximal effect; on the % scale 0 is the no-effect control and ±100 the full control effect; nearly all actives have a fitted effect of over 60% in size
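Parental KB-3-1 viability, qHTS format: 72 h compound exposure, 37 °C; CellTiter-Glo; media-only wells and DMSO plates as controls; concentration-effect fits on corrected data.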
MCF10A rerep = A quantitative high throughput screen for small molecules that induce DNA re-replication in MCF 10a normal breast cells | MCF 10A DNA re-replication, Hoechst nuclear intensity, 48 h | Potency, µM (series often up to 46.1 µM), inactives show top-dose activity, positive = re-replication, hits mostly activators | 350,000 tested, 2.9% active; further: potency means the concentration at half of the fitted maximal effect; % of control where 0% means no effect; nearly all actives have a fitted effect of over 50% in size
KB-V1 MDR tox = qHTS assay for MDR1-selective chemotherapeutics: Primary screen using the drug-selected MDR subline cells KB-V1 | KB-V1 MDR cells viability, CellTiter-Glo, 72 h | Potency, µM (top dose mostly 46.1 µM), usual class: cytotoxic | 400,000 tested, 3.4% active | AID 1347076, 2019; further: potency means the concentration at half of the fitted maximal effect; on the % scale 0 is the no-effect control and ±100 the full control effect; nearly all actives have a fitted effect of over 60% in size
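Potencies derive from concentration-effect curves fitted to normalized luminescence (CellTiter-Glo) of KB-V1 cells treated for 72 h at 37 degrees C in phenol-red-free DMEM containing 10% FBS.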
Giardia kill = Small Molecules that selectively kill Giardia lamblia: qHTS | activity change, % at 7.66 µM, hits read low | AID 540267, 2011 | 340,000 tested, 0.15% active | Giardia lamblia trophozoite viability; in the data active means activity change below about -80%; inconclusive means between about -30% and that limit;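 further: parasites exposed to compound for two days anaerobically before the ATP read; on the % scale 0 is the no-effect control and ±100 the full control effect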
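Luminescent ATP signal served as the viability read-out, measured 15-30 min after adding ATP detection reagent to trophozoites that had been incubated with compounds for 48 hrs at 37 deg C anaerobically at 100 cells/well.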
Active calls of the source: *; i = inactive; u = inconclusive; x = not tested or not shown; [ ] = dose if it differs, or a comment. Unless noted, the call rests on the fitted dose curve; in most records, active means well fitted curve in the direction sought with a large enough effect; inconclusive means small, poorly fitted or top-dose-only effect, or another doubt; inactive means no such curve, though single readings can be large; an effect the other way counts as inactive or inconclusive.

SMILES | SW480 rereplic | S-ASM inh | KB-3-1 cytotox | MCF10A rerep | KB-V1 MDR tox | Giardia kill
Cc1nc2ccc(S(=O)(=O)NC(C(=O)N3CCN(c4ccc(Cl)cc4)CC3)C(C)C)cc2s1 (configuration not stated) | x | x | i | x | i | x
Cc1ccc(NS(=O)(=O)c2ccc3c(c2)c(=O)n(C)c(=O)n3C)cc1F | u | -9% | 18µM* | 23% | u | 11
COc1ccc(CC(=O)N2CCc3cc(OC)c(OC)cc3C2COc2ccc(F)cc2)cc1 (configuration not stated) | x | x | i | x | 7.3µM* | x
Clc1ccc(SCCCCn2ccnc2)cc1 | 4% | -1% | i | 10µM* | i | -6
COc1ccc(NC(=O)c2oc3ccccc3c2NC(=O)c2cc(OC)c(OC)c(OC)c2)cc1 | x | x | i | x | i | x
COc1ccc(S(=O)(=O)N2CCN(c3nc(-c4ccccc4)nc4ccccc34)CC2)cc1 | x | x | i | x | i | -23
CCC1=NN(C(=O)c2ccccc2O)C(O)(c2ccccc2)C1 (configuration not stated) | 16µM* | -8% | u | u | u | -1
COc1ccccc1NC(=O)CSc1nnc(Cc2cccn2C)n1CCc1ccccc1 | 3% | -1% | i | -1% | i | 2
Cn1c2ccccc2c(=O)c2ccc(C#Cc3ccc(N)cc3)cc21 | 15µM* | 133% | i | u | i | 14
COc1ccc(C(=O)/C=C/c2ccc(OCc3ccccc3)cc2)cc1CSCC(=O)O | u | 69% | i | 23µM* | i | 19
O=C(CCCN1C(=O)/C(=C/c2cccc(Br)c2)SC1=S)NCCCN1CCOCC1 | -2% | -15% | u | 23µM* | u | 11
CC/C(=C\c1oc2cc3ccccc3cc2[n+]1CC)Nc1ccccc1 | 18µM* | 187% | i | 23µM* | 21µM* | 44
Clc1ccc(SCCCCN2CCNCC2)cc1 | u | 1% | i | 2.9µM* | i | -25
COc1cccc(-c2ccc3c(c2)N(Cc2cccc(F)c2)C(=O)C(C)S3)c1 (configuration not stated) | x | x | i | x | i | x
CCN(CC)c1ccc(NC(=O)c2cccc(OC)c2)c(C)c1 | u | 0% | u | u | u | 11
COc1cccc(C(=O)N2c3cc(C)ccc3OCC2C(C)(C)C)c1 (configuration not stated) | -2% | 3% | i | 2% | i | -17
COc1ccc(NC(=O)CSc2nc3ccccc3cc2Cc2ccccc2)cc1 | 9% | -11% | i | 27% | i | -13
CNc1nc(N2CCc3ccccc32)ncc1F | -1% | 0% | u | -2% | 1.6µM* | -27
O=C1C(c2cc(=O)c3ccccc3[nH]2)=C(O)c2ccccc21 | 0% | -1% | i | u | i | u
O=C(CNC(=O)c1cccs1)c1ccc(Cl)cc1 | 1% | -1% | i | -10% | i | 7
COc1cccc(-c2cc(C(=O)NCC3CCCO3)c3ccccc3n2)c1 (configuration not stated) | -48% | 1% | i | 14% | 12µM* | 4
CCNC(=S)NNC(=O)c1ccccn1 | -324% | 4% | i | 21% | 12µM* | 7
COc1ccccc1-c1cc(C(F)(F)F)nc(S(=O)(=O)CCCC(=O)O)n1 | 3.5µM* | 5% | i | u | i | -8
COc1ccc2nc(NC(=O)c3cc(C)oc3C)sc2c1 | -4% | 4% | u | 9% | u | -6
COc1ccc(NS(=O)(=O)c2c(C)nc3scc(C)n3c2=O)cc1 | x | x | i | x | i | x
SMILES | SW480 rereplic | S-ASM inh | KB-3-1 cytotox | MCF10A rerep | KB-V1 MDR tox | Giardia kill
CCOc1ccccc1NC(=O)C(=O)NCCc1sc(-c2cccc(F)c2)nc1C | x | x | i | x | i | x
N=c1c(C(=O)NCc2ccccc2)cc2c(=O)n3ccccc3nc2n1CCCN1CCOCC1 | 9.2µM* | 447% | u | 3.7µM* | i | 4
Cc1csc(CN(C)C(=O)CC2C(=O)NCCN2Cc2ccc(F)c(F)c2)n1 (configuration not stated) | -3% | 11% | x | 4% | x | 10
CC(=O)NCCNC(=O)c1ccc2c(=O)n(CCc3ccccc3)c(=O)[nH]c2c1 | x | x | i | x | i | x
COc1ccc(Cn2c(SCc3ccc(C)cc3)nc3cc(OC)c(OC)cc3c2=N)cc1Cl | u | u | u | 4.1µM* | u | 5
O=C(CSc1nc2ccccc2n1-c1ccccc1)Nc1ncc(Cl)cc1Cl | 7% | -2% | 5.2µM* | u | u | 3
COc1ccc(Cn2nnc3c(C)n[nH]c(=O)c32)cc1 | -3% | -1% | i | 0% | i | -2
COc1cccc(/C=N/Nc2ccc(S(=O)(=O)O)cc2)c1O | -4% | 3% | i | -3% | i | -12
CSc1cc(-c2ccc(Cl)cc2)c(C(=O)NC(C)C)s1 | u | 1% | i | u | i | 1
OC(CNC1CCCC1)COc1ccccc1Br (configuration not stated) | 6% | -1% | i | 8% | i | -6
O=C(O)c1cc(S(=O)(=O)O)cc(Nc2c3ccccc3nc3ccccc23)c1O | 5.2µM* | i | i | -15% | i | 13
C/C(=N\NC(=O)c1c(Cl)c(C)nn1C)c1cccc(NC(=O)COc2ccccc2)c1 | -1%[9.22 µM] | 43% | i | 13% | i | -22
COc1cccc(C=NNC(=O)c2ccncc2)c1O | u | -1% | 21µM* | u | i | 5
O=C(CN1CCOCC1)Nc1ncc(Cc2cccc3ccccc23)s1 | 22% | 0% | i | u | 13µM* | -2
O=C1CCC[C@@H]2CC(Nc3ccccc3)C[C@@H]3CCN1[C@H]23 (some centres not stated) | x | x | i | x | i | x
